In PubChem BioAssay AID1159580 (chemical genetic matrix, 2015):
The whole screen tested about 5,500 compounds, of which about 2,000 (36%) were called active. Inconclusive results (about 18%) are left out. No stated cut-off is given here; in the data, active means normalized growth mostly below about 0.91 (no sharp cut-off); inconclusive means no clear call, values can overlap the other calls; inactive means mostly above about 0.92. This is one part of the list.

Assay: chemical genetic growth profiling, strain panel (AID 1159580);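 further: tested at 20 µM; growth read once vehicle control cultures reached saturation at 30 °C; 1 = growth at the plate median or of vehicle wells; lower values mean less growth of the strain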
Settings: S. cerevisiae deletion strains, growth OD

Measured: normalized growth

NC(CP(=O)(O)O)C(=O)O (centres undefined)
inactive: locus YAL040C, strain CLN3, active compounds read low 1.09 | locus YCL061C, strain MRC1 (second series), active compounds read low 0.998 | locus YER002W, strain NOP16, active compounds read low 1.03 | locus YNL153C, strain GIM3, active compounds read low 1.04 | locus YNL175C, strain NOP13, active compounds read low 1.01 | locus YNL197C, strain WHI3, active compounds read low 1.01 | locus YNL224C, strain SQS1, active compounds read low 1.01 | locus YOR083W, strain WHI5 (second series), active compounds read low 1.01 | locus YPL055C, strain LGE1, active compounds read low 1.02
